Experimental findings from PubChem BioAssay are described below.

Test [1] can be described thus: liver-stage malaria parasite growth inhibition, primary screen, cell-based, HepG2, luciferase luminescence, HepG2 viability (AID 624349).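 Also: 100% = mean of DMSO negative control wells on the same plate.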 The conditions noted are these: P. berghei liver stage in HepG2, luciferase luminescence, concentration not given here; parasite load remaining: stronger effect = lower value; viability: measured here: HepG2 viability without parasites.
Test [2] in a line: stimulators of nuclear beta-catenin in C2C12, primary screen, imaging, WNT3A-conditioned medium, mouse C2C12, NPC library (AID 1117326; in the data active = nuclear beta-catenin stimulation mostly above about 4.2%, no sharp cut-off; inactive = mostly below about 10%). The settings on record: stronger effect = higher value.
The nature of test [3]: stimulators of insulin release from INS-1E, primary screen, cell-based, 5 mM glucose, NPC library (AID 1117329;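 active = compound raises insulin release from rat beta cells at 5 mM glucose, no numeric limit stated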). The conditions noted are these: rat INS-1E insulin secretion, at 10 µM, stronger effect = higher value.
Test [4] in a line: growth inhibition of GSK3B-pretreated HCT116 cells – cell-based, CellTiter-Glo, 0.2 to 20 µM (AID 1117336;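 active = compounds lowering colon cancer cell viability after pretreatment blocking the GSK3B kinase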). The conditions noted are these: HCT116 viability after GSK3B inhibitor, at 20 µM, stronger effect = higher value.
A short description of test [5]: inhibition of endothelial tube formation, primary screen, imaging, VEGF stimulated, CD31 staining, tube area, NPC library (AID 1117340;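 active = compound that reduces growth-factor-driven endothelial tube area in a mixed cell culture, no cutoff stated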). The settings on record: VEGF-stimulated ADSC/ECFC co-culture, at 10 µM, stronger effect = higher value.
Test [6] in a line: glucagon-like peptide 1 release enhancers, primary assay, NCI-H716 cell line, NPC library (AID 1117341;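 active = compound raises GLP1 secretion from the human gut endocrine cells, with no numeric limit stated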). The conditions noted are these: NCI-H716 cells, at 10 µM, stronger effect = higher value.
Test [7] is described as follows: HCT116 colon cancer cell growth inhibition, primary screen, CellTiter-Glo luminescence, NPC library (AID 1117342;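 active = compounds that lower survival of HCT116 colon cancer cells in the luminescence readout, no numeric limit stated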). The conditions noted are these: at 20 µM (top of the series).
Test [8] is described as follows: CellTiter-Glo luminescent readout of SW480 viability loss, NPC library primary (AID 1117343;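 active = compounds that lower viability of the colon cancer cells in the luminescence readout, with no numeric limit stated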). The conditions noted are these: CellTiter-Glo luminescence; at 20 µM (top of the series). Background: In ATP-based viability assays light output follows the ATP content of the culture.
A short description of test [9]: decreased DLD-1 cellular survival, CellTiter-Glo luminescent readout, NPC compound collection, primary HTS (AID 1117346;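 active = compounds that lower survival of DLD-1 colon cancer cells in the luminescence readout, no cutoff given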). The settings on record: DLD-1 viability, CellTiter-Glo luminescence; at 20 µM (top of the series).
Test [10] concerns the target 6-phosphogluconate dehydrogenase, decarboxylating (Homo sapiens) (UniProt P52209). Briefly: 6PGD enzyme inhibitors, primary screen, biochemical, human, recombinant enzyme, NADPH absorbance (AID 1159550;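 active = at least 20% inhibition of 6-phosphogluconate dehydrogenase activity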). The conditions noted are these: recombinant 6PGD, NADPH absorbance 341 nm; at 10 µM; stronger effect = higher value.

The structures appear in SMILES notation. “And” between values parts separate entries of the source, which are not always exact repeats. Identical values can stand only once. The source made the active and inactive calls. Rule as the data show it, unless noted: active = parasite load remaining mostly below about 12% (no sharp cut-off); inactive = mostly above about 10%.

6-phosphogluconate dehydrogenase, decarboxylating (Homo sapiens), sequence (P52209 whole entry, looked up): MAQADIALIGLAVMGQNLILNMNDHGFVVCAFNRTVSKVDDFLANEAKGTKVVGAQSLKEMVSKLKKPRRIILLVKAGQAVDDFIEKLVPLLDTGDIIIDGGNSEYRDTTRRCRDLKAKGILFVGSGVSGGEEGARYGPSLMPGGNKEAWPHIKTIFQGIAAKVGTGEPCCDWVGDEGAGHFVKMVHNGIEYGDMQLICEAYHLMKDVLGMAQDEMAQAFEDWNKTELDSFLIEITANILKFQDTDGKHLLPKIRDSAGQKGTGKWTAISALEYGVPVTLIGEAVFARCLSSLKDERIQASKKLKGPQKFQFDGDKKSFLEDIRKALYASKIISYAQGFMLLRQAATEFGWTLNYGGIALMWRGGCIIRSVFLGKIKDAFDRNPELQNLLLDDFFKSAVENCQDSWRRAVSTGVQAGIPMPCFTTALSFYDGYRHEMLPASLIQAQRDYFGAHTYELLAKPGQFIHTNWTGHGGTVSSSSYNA

As a reminder, the viability is a read-out of living cells in per cent, often relative to untreated cells. Usually inhibition stands for the relative decrease from the control value, in per cent. `Cc1cc(C)nc(NS(=O)(=O)c2ccc(N)cc2)n1`: the parasite load remaining in test [1] was 78.5% (inactive) and 292% (inactive) and 25.7% (inactive). The viability in [1] is 96.6% and 70.6% and 93.3%. The nuclear beta-catenin stimulation was 0.2% (inactive) in test [2] (at 10 µM) and 0.2% in [2] (stimulation, at 2 µM). The insulin secretion stimulation in [3] is 0.4% (inactive). Besides, the viability decrease in test [4] is -0.3% (inactive). For the same compound, the tube area decrease in [5] is -24.8% (inactive). Further, the GLP1 secretion stimulation in test [6] is 1.6% (inactive). In addition, in test [7], the inhibition of viability was -12.6% (inactive). Further, the figures for the viability decrease (inhibition) in test [8] and in test [9] were 35.5% (inactive) and 6.75% (inactive), respectively. Moreover, the inhibition in [10] is 1.62% (inactive).

For the compound `CCn1cc(C(=O)O)c(=O)c2cnc(N3CCNCC3)nc21`, the parasite load remaining in test [1] is 87.7% (inactive) and 144% (inactive). Besides, the viability in [1] is 98.7% and 73%. Besides, the nuclear beta-catenin stimulation in [2] (at 10 µM) was 1.9% (inactive); in test [2] (stimulation, at 2 µM), 4.3%. Moreover, the insulin secretion stimulation in [3] was 1.5% (inactive). The viability decrease in test [4] was -23.1% (inactive). In addition, the tube area decrease in [5] was 0.7% (inactive). Besides, the GLP1 secretion stimulation in test [6] was -1.8% (inactive). The inhibition of viability in test [7] was -0.3% (inactive). For the same compound, the viability decrease (inhibition) was -4.5% (inactive) in test [8] and -15.1% (inactive) in test [9]. Besides, in [10], the inhibition was 6.84% (inactive).

Take `COc1cc(NS(=O)(=O)c2ccc(N)cc2)ncn1`: in [1], the parasite load remaining is 84.2% (inactive) and 61.4% (inactive) and 48% (inactive). For the same compound, the viability in test [1] is 97.9% and 64.7% and 90.8%. The nuclear beta-catenin stimulation in test [2] (at 10 µM) was 3% (inactive); in test [2] (stimulation, at 2 µM), 3.5%. In addition, the insulin secretion stimulation in test [3] was 4.3% (inactive). In [4], the viability decrease was 16.8% (inactive). In addition, the tube area decrease in test [5] was 1.4% (inactive). Besides, in test [6], the GLP1 secretion stimulation was -4.1% (inactive). Also, the inhibition of viability in test [7] is 3.43% (inactive). The viability decrease (inhibition) is -10.6% (inactive) in [8] and 3.8% (inactive) in test [9]. Also, the inhibition in test [10] was -1.56% (inactive).

`Cn1c(=O)c2c(ncn2CCO)n(C)c1=O`: the parasite load remaining in test [1] is 29.7% (inactive) and 108% (inactive). Besides, in test [1], the viability was 47.6% and 91.1%. Besides, the nuclear beta-catenin stimulation in [2] (at 10 µM) was 2.5% (inactive); in test [2] (stimulation, at 2 µM) it was 1.4%. In addition, in test [3], the insulin secretion stimulation was 1.4% (inactive). In test [4], the viability decrease is 15.8% (inactive). In test [5], the tube area decrease was -12.3% (inactive). The GLP1 secretion stimulation in [6] is -0.6% (inactive). Besides, in test [7], the inhibition of viability is -8% (inactive). For the same compound, the viability decrease (inhibition) in [8] was -1.2% (inactive); in test [9], -21.2% (inactive). For the same compound, the inhibition in test [10] is -5.12% (inactive).

As to `S=P(N1CC1)(N1CC1)N1CC1`, in test [1], the parasite load remaining was 137% (inactive) and 49.2% (inactive). The viability in [1] was 91% and 141%. Further, the nuclear beta-catenin stimulation in test [2] (at 10 µM) is -0.7% (inactive); in test [2] (stimulation, at 2 µM) it was -0.3%. Besides, the insulin secretion stimulation in test [3] is 1.3% (inactive). Besides, in test [4], the viability decrease is 16.4% (inactive). Further, the tube area decrease in test [5] is 35.1% (inactive). For the same compound, the GLP1 secretion stimulation in [6] is -2.2% (inactive). Moreover, the inhibition of viability in [7] is 22.3% (inactive). Also, the viability decrease (inhibition) in test [8] was 33.3% (inactive); in [9], 18.9% (inactive). Also, the inhibition in test [10] is -6.76% (inactive).

Regarding `Nc1nc2c(c(=O)[nH]1)N(C=O)C(CNc1ccc(C(=O)N[C@@H](CCC(=O)O)C(=O)O)cc1)CN2` (some centres not stated), in test [1], the parasite load remaining is 101% (inactive) and 95.5% (inactive) and 64.5% (inactive). Besides, the viability in [1] is 96.6% and 70.1% and 99.2%. Moreover, the nuclear beta-catenin stimulation in test [2] (at 10 µM) is 1.7% (inactive); in test [2] (stimulation, at 2 µM) it was 4.1%. Also, in test [3], the insulin secretion stimulation was 3.9% (inactive). Moreover, the viability decrease in test [4] was 19.3% (inactive). In addition, in [5], the tube area decrease was 1.3% (inactive). The GLP1 secretion stimulation in test [6] is 0.8% (inactive). Besides, the inhibition of viability in test [7] was -11.6% (inactive). Further, the viability decrease (inhibition) is 24.4% (inactive) in [8] and -9.9% (inactive) in test [9]. For the same compound, in [10], the inhibition is -1.29% (inactive).
